Rows were chosen to be rich in hits. Some 11% of all compounds tested hit in one or more screens of this group.
3T3 cytotox = Cytotoxic Profiling in NIH 3T3 Cell Line of Diverse Libraries Using Quantitative High-Throughput Screening. NIH 3T3 viability, CellTiter-Glo ATP luminescence, 48-72 h. Potency, µM (top dose mostly 96.7 µM), usual class: inhibitors. hit rate 4.3% among 94,000; active = well fitted curve in the direction sought with a large enough effect; inconclusive = small, poorly fitted or top-dose-only effect, or another doubt; inactive = no such curve, though single readings can be large; an effect the other way counts as inactive or inconclusive; also: nearly all actives have a fitted effect of over 55% in size
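Cytotoxicity was measured by CellTiter-Glo ATP luminescence after 48 or 72 h compound exposure at 37 °C. Mouse NIH 3T3 fibroblasts were seeded at 400 cells/well and dosed by 23 nL pin transfer.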
Luciferase inh = Firefly luciferase inhibition profiling of diverse chemical library using quantitative high-throughput screening; Luciferin 4-monooxygenase (Photinus pyralis), P08659; purified P. pyralis luciferase, luminescence, biochemical; Potency, µM (highest dose often 115 µM), hits mostly inhibitors; hit rate 2.5% among 76,000; active = well fitted curve in the direction sought with a large enough effect; inconclusive = small, poorly fitted or top-dose-only effect, or another doubt; inactive = no such curve, though single readings can be large; an effect the other way counts as inactive or inconclusive; also: nearly all actives have a fitted effect of over 65% in size
Target sequence (P08659 whole entry, looked up): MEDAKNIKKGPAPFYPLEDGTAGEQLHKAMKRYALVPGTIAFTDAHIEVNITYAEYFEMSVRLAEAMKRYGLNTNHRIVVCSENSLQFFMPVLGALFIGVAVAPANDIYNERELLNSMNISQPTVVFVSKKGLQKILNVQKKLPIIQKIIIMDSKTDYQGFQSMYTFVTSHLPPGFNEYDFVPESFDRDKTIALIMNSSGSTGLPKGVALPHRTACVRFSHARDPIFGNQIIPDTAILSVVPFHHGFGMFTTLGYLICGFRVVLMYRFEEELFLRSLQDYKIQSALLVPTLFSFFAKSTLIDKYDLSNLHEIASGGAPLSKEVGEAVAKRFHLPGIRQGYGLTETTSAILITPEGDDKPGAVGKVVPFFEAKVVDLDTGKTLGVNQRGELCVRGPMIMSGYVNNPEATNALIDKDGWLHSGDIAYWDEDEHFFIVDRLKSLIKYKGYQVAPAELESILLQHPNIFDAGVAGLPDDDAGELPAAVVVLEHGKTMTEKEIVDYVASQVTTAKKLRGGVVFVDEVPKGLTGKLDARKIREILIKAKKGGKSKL
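Purified 10nM P. pyralis luciferase with 10uM D-luciferin and 10uM ATP in 50mM Tris acetate pH 7.5, 10mM Mg acetate, 0.01% Tween-20, 0.05% BSA. qHTS titration; luminescence read by CCD imager.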
NPR1 antag = Natriuretic polypeptide receptor (hNpr1) antagonism - Primary qHTS; Atrial natriuretic peptide receptor 1 (Homo sapiens), P16066; HEK293 hNpr1 GloSensor cGMP, ANP-stimulated luminescence; Potency, µM (series often up to 46.3 µM), actives largely listed as inhibitors; hit rate 1.6% among 76,000; AID 1347048, 2019; also: nearly all actives have a fitted effect of over 60% in size
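Compound pre-incubated 30 min at room temperature on GloSensor-loaded HEK293 cells stably carrying hNpr1 and the pGS-40F cGMP biosensor. Stimulation uses hNppA at 0.1 nM final; luminescence is taken at baseline and 20 min post-agonist.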
HEK293 tox = Cytotoxic Profiling in HEK 293 Cell Line of Diverse Libraries Using Quantitative High-Throughput Screening. HEK 293 viability, ATP luminescence (CellTiter-Glo), 48-72 h. Potency, µM (titrated, usually from 115 µM), hits mostly inhibitors. hit rate 6.6% among 94,000. AID 1345083, 2018; active = well fitted curve in the direction sought with a large enough effect; inconclusive = small, poorly fitted or top-dose-only effect, or another doubt; inactive = no such curve, though single readings can be large; an effect the other way counts as inactive or inconclusive; also: nearly all actives have a fitted effect of over 60% in size
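HEK 293 seeded at 250 cells/well receive compound via pintool. After 48 or 72 hr at 37 degree Celsius, 5% CO2 and 95% humidity, CellTiter-Glo is dispensed and luminescence read following 10 min at room temperature.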
NPR1 antag cnf = Natriuretic polypeptide receptor (hNpr1) antagonism - Confirmation; shares compounds with NPR1 antag; HEK293 hNpr1 cGMP GloSensor luminescence, ANP-stimulated; Potency, µM (highest dose often 57.6 µM), hits mostly inhibitors; hit rate 76% among 1,400; also: nearly all actives have a fitted effect of over 70% in size
NPR2 antag = Natriuretic polypeptide receptor (hNpr2) antagonism - Subtype selectivity assay; Potency, µM (titrated, usually from 57.6 µM), actives largely listed as inhibitors; shares compounds with NPR1 antag; HEK293 hNpr2 GloSensor cGMP luminescence, CNP-stimulated; hit rate 67% among 1,400; also: nearly all actives have a fitted effect of over 70% in size
FLuc inh counter = Natriuretic polypeptide receptor (hNpr1) antagonism - Confirmation firefly luciferase (FLuc) inhibition counterscreen. shares compounds with NPR1 antag. purified FLuc enzyme, luminescence, Km substrate. Potency, µM (highest dose often 57.6 µM), actives largely listed as inhibitors. hit rate 0.7% among 1,400; active = well fitted curve in the direction sought with a large enough effect; inconclusive = small, poorly fitted or top-dose-only effect, or another doubt; inactive = no such curve, though single readings can be large; an effect the other way counts as inactive or inconclusive
GloSensor ctrl = Natriuretic polypeptide receptor (hNpr1) antagonism - Counterscreen GloSensor control cell line; AID 1347051, 2019; hit rate 69% among 1,400; HEK293 GloSensor cGMP, SNP-stimulated, luminescence; shares compounds with NPR1 antag; Potency, µM (highest dose often 57.6 µM), actives largely listed as inhibitors; also: nearly all actives have a fitted effect of over 70% in size
Large screens that a line does not name were inactive (follow-up assays come after a bar, where shown); ! = repeats disagree; [ ] = remark or other dose. Unless noted, calls follow the shape of the full dose curve.

CCc1nc(C)c(C(=O)N2CCOC(CCCC(C)C)C2)o1 (stereo not drawn)	3T3 cytotox inconclusive, HEK293 tox inconclusive
COc1ccccc1CC(=O)N1CCCc2ncc(C(=O)N3CCCC[C@@H]3c3ccccc3)cc21	HEK293 tox inconclusive
CC(C)NC(=O)C1CN(c2cccc(Cl)c2)C(=O)N1 (stereo not drawn)	none
Cc1ccccc1C(=O)N1CCN(C(=O)c2nnn3c2COC(c2ccc(Cl)cc2)C3)CC1 (stereo not drawn)	3T3 cytotox inconclusive, NPR1 antag inconclusive, HEK293 tox inconclusive | NPR1 antag cnf 27.3µM | NPR2 antag inconclusive | FLuc inh counter inactive | GloSensor ctrl inconclusive
O=C(CCC[C@@H]1[C@H]2CCCN3CCC[C@@H](CN1C(=O)c1cccnc1)[C@@H]23)NCCN1CCCCC1	none
COc1ccc(C(=O)N2CCC3(CC2)CC(c2cccc(C(F)(F)F)c2)=NO3)cc1	3T3 cytotox 22µM!, NPR1 antag 11µM, HEK293 tox 35µM! | NPR1 antag cnf 24µM | NPR2 antag 27µM | FLuc inh counter inactive[6.39 µM] | GloSensor ctrl inconclusive
Cc1ccc(C(=O)N2CCC(Cc3nc(-c4ccccc4)no3)CC2)cn1	3T3 cytotox inconclusive, NPR1 antag 6.3µM, HEK293 tox inconclusive | NPR1 antag cnf 4.8µM | NPR2 antag 5.4µM | FLuc inh counter inactive | GloSensor ctrl 4.3µM
CN(CC[C@H]1CN(C(=O)c2cccs2)CC[C@H]1CC(=O)O)c1ccccc1	none
CSCCC(=O)N1CCc2[nH]nc(-c3ccc(C(F)(F)F)cc3)c2C1	3T3 cytotox inconclusive, Luciferase inh inconclusive, HEK293 tox inconclusive
Cc1nc2cccnc2n1CC1CCCN(S(=O)(=O)c2ccc(CC(C)C)cc2)C1 (stereo not drawn)	3T3 cytotox inconclusive, NPR1 antag 13µM, HEK293 tox 32µM | NPR1 antag cnf 22µM | NPR2 antag 24µM | FLuc inh counter inactive | GloSensor ctrl 22µM
COc1ccc(-n2nc3n(c2=O)CCN(Cc2cccn2C)C3)cc1	HEK293 tox inconclusive (no result: Luciferase inh, NPR1 antag) | NPR1 antag cnf inconclusive | NPR2 antag inconclusive | FLuc inh counter inconclusive | GloSensor ctrl inconclusive
COCC(NC(=O)c1ccc2nc(C3CCCCC3)oc2c1)c1ccnn1C (stereo not drawn)	NPR1 antag inconclusive, HEK293 tox inconclusive | NPR1 antag cnf inactive | NPR2 antag inconclusive | FLuc inh counter inactive | GloSensor ctrl inactive
NCCn1cc(C(=O)NCc2cccnc2Oc2cccc(C(F)(F)F)c2)nn1	none
Cc1cn2nc(C(=O)N3CCC(NC(=O)c4ccccc4Cl)CC3)cc2c(=O)[nH]1	none
COc1ccc2cc1Nc1ccc(cc1)C[C@H](NCC1CC1)C(=O)N(C)[C@@H](C(=O)NCc1ccccc1)C2	HEK293 tox inconclusive
Cc1cc(F)cc(CN2CCc3nc(C(=O)NCC4CC4)oc3CC2)c1	3T3 cytotox inconclusive, NPR1 antag 22.4µM, HEK293 tox inconclusive | NPR1 antag cnf 31.4µM | NPR2 antag 28µM | FLuc inh counter inactive | GloSensor ctrl 28µM
COc1ccc(CN2CCn3c(nn(-c4ccc([N+](=O)[O-])cc4)c3=O)C2)cc1	3T3 cytotox inconclusive, NPR1 antag 11µM, HEK293 tox inconclusive | NPR1 antag cnf 22µM | NPR2 antag 22µM | FLuc inh counter inactive | GloSensor ctrl 22µM
COc1ccc(-c2noc(CC3CCN(C(=O)c4ccccc4OC)CC3)n2)cc1	3T3 cytotox inconclusive, NPR1 antag 10µM, HEK293 tox inconclusive | NPR1 antag cnf 14µM | NPR2 antag 14µM | FLuc inh counter inactive | GloSensor ctrl 12µM
COCc1cc(N2CCC(c3cccc(OC)c3OC)C2)ncn1 (stereo not drawn)	3T3 cytotox inconclusive, NPR1 antag 3.2µM, HEK293 tox inconclusive | NPR1 antag cnf 3.1µM | NPR2 antag 4.8µM | FLuc inh counter inactive | GloSensor ctrl 3.1µM
CN(C)c1ccc(CN2CCn3c(nn(-c4ccc([N+](=O)[O-])cc4)c3=O)C2)cc1	3T3 cytotox inconclusive, NPR1 antag 11µM, HEK293 tox 32µM | NPR1 antag cnf 17µM | NPR2 antag 19µM | FLuc inh counter inactive | GloSensor ctrl 14µM
O=C(C1CCCN(c2cn[nH]c(=O)c2)C1)N1CCN(c2ccccn2)CC1 (stereo not drawn)	none
O=S(=O)(c1ccc2c(c1)CCCC2)N1CCCC(Cn2cnc3cccnc32)C1 (stereo not drawn)	3T3 cytotox inconclusive, NPR1 antag inconclusive, HEK293 tox inconclusive | NPR1 antag cnf 24µM | NPR2 antag 19µM | FLuc inh counter inactive | GloSensor ctrl 24µM
CC(C)CC(=O)N[C@@H]1CN(Cc2ccccc2)C[C@H]1CN(C)C	none (no result: Luciferase inh, NPR1 antag)
Cc1ccc(C2Cn3nnc(C(=O)N4CCN(C(=O)c5cc(Cl)ccc5F)CC4)c3CO2)cc1 (stereo not drawn)	3T3 cytotox inconclusive, NPR1 antag inconclusive, HEK293 tox inconclusive | NPR1 antag cnf 15.3µM | NPR2 antag 19.3µM | FLuc inh counter inactive | GloSensor ctrl 17.2µM
O=C(NC1CC1)c1ccccc1OC1CN(Cc2cc(F)c(F)c(F)c2)C1	3T3 cytotox inconclusive, HEK293 tox inconclusive
COc1ccc(OC)c(C2CCN(c3ncncn3)C2)c1 (stereo not drawn)	3T3 cytotox inconclusive, HEK293 tox inconclusive
O=C(NCC1CC1)c1nc2c(o1)CCN(Cc1ccc3c(c1)CCO3)CC2	3T3 cytotox inconclusive, NPR1 antag 25.1µM, HEK293 tox inconclusive | NPR1 antag cnf 44.4µM | NPR2 antag inconclusive | FLuc inh counter inactive | GloSensor ctrl 35.3µM
CN(C)c1cccc(C(=O)N2CCC(OCCOc3ccc(F)cc3)CC2)c1	3T3 cytotox inconclusive, NPR1 antag 13µM, HEK293 tox inconclusive | NPR1 antag cnf 24µM | NPR2 antag 24µM | FLuc inh counter inactive | GloSensor ctrl 22µM
Cn1ccc(NC(=O)[C@@H]2C[C@@H](c3ccc(F)cc3)N(Cc3ccccc3)C2)n1	3T3 cytotox inconclusive, NPR1 antag 35µM, HEK293 tox 50µM | NPR1 antag cnf 40µM | NPR2 antag 35µM | FLuc inh counter inactive | GloSensor ctrl 35µM

Source: PubChem
